{"source": "PubChem BioAssay AID720553", "about": "(National Center for Advancing Translational Sciences (NCATS), 2013)", "note": "Among all 340,000 compounds or so, about 3,300 (0.97%) were called active. The sample holds actives, similar compounds and a random draw of the others, so the mix is not that of the screen.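 How the source made its calls: active means maximum activity change below -70%; inconclusive means maximum activity change from -70% to -50%; inactive means maximum activity change above -50%.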 On the % scale 0 is the no-effect control and ±100 the full control effect."}
{"system": "Potassium voltage-gated channel subfamily H member 2, brain isoform KCNH2 3.1 (human)", "assay": "qHTS for Inhibitors of KCHN2 3.1: Mutant qHTS", "conditions": "U2OS KCNH2 3.1, thallium flux FluxOr; hits give low values", "outline": "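Channel expression came from 3.1 mutant virus (1.77 x 10^8 /mL) applied to suspended U2OS cells for 4 h. Flux was tracked with FluxOr dye plus Red40 quencher, and kinetic rate constants normalized to controls.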"}
{"smiles": "COc1ccc(-c2[nH]nc3c2C(c2ccncc2)C(C#N)=C(N)O3)cc1", "note": "(stereo not drawn)", "activity change": "4.99% (inactive)"}
{"smiles": "CCOc1ccc(S(=O)(=O)NCCC(=O)NNC(=O)c2ccc(F)cc2)cc1", "activity change": "7.87% (inactive)"}
{"smiles": "C[C@H]1CN([C@@H](C)CO)C(=O)CCCn2cc(nn2)CO[C@@H]1CN(C)S(=O)(=O)c1ccc(-n2cccn2)cc1", "activity change": "5.9% (inactive)"}
{"smiles": "CC(Oc1ccc(Cl)cc1)C(=O)Nc1ncccn1", "note": "(stereo not drawn)", "activity change": "5.84% (inactive)"}
{"smiles": "CC(C)CC1C(=O)N(Cc2cn(Cc3ccco3)nn2)CCS(=O)(=O)N1Cc1ccc(-c2ccc(Cl)c(Cl)c2)cc1", "note": "(stereo not drawn)", "activity change": "-7.55% (inactive)"}
{"smiles": "Cc1ccc(C(=O)NC(C)C(c2cccs2)N2CCOCC2)cc1C", "note": "(stereo not drawn)", "activity change": "2.91% (inactive)"}
{"smiles": "C[C@@H]1CN([C@H](C)CO)C(=O)c2cc(Br)cnc2O[C@@H]1CN(C)Cc1cncnc1", "activity change": "6.02% (inactive)"}
{"smiles": "CCOC(=O)Cn1c(-c2cccnc2Cl)nc2ccccc21", "activity change": "-86.5% (active)"}
{"smiles": "Cc1ccc(CCNC(=O)CN2C(=O)CSc3ccc(S(=O)(=O)N4CCOCC4)cc32)cc1", "activity change": "4.19% (inactive)"}
{"smiles": "CCCCCCn1c(=O)n2n(c1=O)C[C@]1(OC(=O)NCc3ccc(OC)c(OC)c3)CN(S(=O)(=O)c3ccc(C)cc3)C[C@]1(O)C2", "activity change": "-6.76% (inactive)"}
{"smiles": "CCC(CC)COC(=O)C1=C(C)NC(=O)NC1c1ccc([N+](=O)[O-])cc1", "note": "(stereo not drawn)", "activity change": "10.1% (inactive)"}
{"smiles": "CCC(C)(C)n1nnnc1C(c1ccccc1OC)N1CCSCC1", "note": "(stereo not drawn)", "activity change": "-86.1% (active)"}
{"smiles": "O=C(NCCN1CCOCC1)c1ccc2c(c1)N(Cc1cccc(Cl)c1)C(=O)c1ccccc1S2(=O)=O", "activity change": "17.1% (inactive)"}
{"smiles": "COC(=O)c1ccc(/C=N/NC(=O)C(=O)N2CCCCCC2)cc1", "activity change": "2.79% (inactive)"}
{"smiles": "O=C(COC(=O)Cc1ccc(Cl)cc1Cl)NCc1ccco1", "activity change": "-13.7% (inactive)"}
{"smiles": "CCN(CC)C(=O)C1=C(C)N(Cc2ccc(F)cc2)C(=O)C(CC(=O)NCc2cccc3ccccc23)C1", "note": "(stereo not drawn)", "activity change": "10.8% (inactive)"}
{"smiles": "COc1cc(-c2nnc(NC(=O)CS(=O)(=O)c3ccc(Cl)cc3)o2)cc(OC)c1OC", "activity change": "3.81% (inactive)"}
{"smiles": "O=C(c1ncn2c1c(=O)[nH]c1ccccc12)N1CCc2ccccc2C1", "activity change": "-7.26% (inactive)"}
{"smiles": "CSc1nnc(CNC(=O)c2ccccc2)n1-c1ccc(F)cc1", "activity change": "-88.2% (active)"}
{"smiles": "N#Cc1ccc(OCC(=O)Nc2nc(-c3ccccn3)cs2)cc1", "activity change": "6.83% (inactive)"}
{"smiles": "CN1C(=O)/C(=C\\c2ccc(-c3ccccc3)o2)SC1=S", "activity change": "-83.7% (active)"}
{"smiles": "COC(=O)c1ccccc1N=NNc1ccc([N+](=O)[O-])cc1", "activity change": "5.4% (inactive)"}
{"smiles": "S=C(NN=Cc1ccccn1)Nc1ccccn1", "activity change": "-6.69% (inactive)"}
{"smiles": "CC1=C(C(=O)OCC2CCCCC2)C(c2ccc(F)cc2)NC(=O)N1", "note": "(stereo not drawn)", "activity change": "-100% (active)"}
{"smiles": "CCOC(=O)C1CCN(Cc2c(C(=O)N3CCOCC3)nc3c(C)cccn23)CC1", "activity change": "-6.64% (inactive)"}
{"smiles": "Cc1cc(OCC(=O)NCC(O)c2ccccc2)c2c(C)c(C)c(=O)oc2c1", "note": "(stereo not drawn)", "activity change": "29.5% (inactive)"}
{"smiles": "O=C(CN1CCCCCC1)Nc1ccc(Cl)cc1F", "activity change": "7.99% (inactive)"}
{"smiles": "COc1ccc(OC)c(C(=O)NC2CCCc3c2cnn3-c2cc(C)cc(C)c2)c1", "note": "(stereo not drawn)", "activity change": "-6.38% (inactive)"}
{"smiles": "COc1ccc(S(=O)(=O)N(C)C[C@H]2OCc3cnnn3CCCC(=O)N([C@H](C)CO)C[C@H]2C)cc1", "activity change": "11.2% (inactive)"}
{"smiles": "COC(=O)c1ccc(CN2CCN(CCCc3ccccc3)C(CCO)C2)cc1", "note": "(stereo not drawn)", "activity change": "-48.5% (inactive)"}
{"smiles": "CC(C)(C)OC(=O)CNC(=O)c1[nH]cnc1C(=O)N[C@@H](Cc1ccccc1)C(=O)OCc1ccccc1", "activity change": "-2.87% (inactive)"}
{"smiles": "CCOc1cc(/C=N/NC(=O)CN2CCCCC2)ccc1O", "activity change": "1.68% (inactive)"}
{"smiles": "CSc1ncc(C(=O)NCCCc2ccccc2)c(C)n1", "activity change": "17.9% (inactive)"}
{"smiles": "COCCCn1c(C(=O)NC2CCCCC2)cc2c(=O)n3cccc(C)c3nc21", "activity change": "5.72% (inactive)"}
{"smiles": "O=C(c1ccc(N2CCCC2=O)cc1)N1CCN(c2ccc(C(F)(F)F)cc2[N+](=O)[O-])CC1", "activity change": "6.83% (inactive)"}
{"smiles": "CC1(C)CN(Cc2cccnc2)C(=O)[C@H]1CC(=O)Nc1ccc(Br)cc1", "activity change": "-12% (inactive)"}
{"smiles": "COc1ccc(-c2nn(-c3ccccc3)cc2CN2CCCO2)c(F)c1", "activity change": "4.37% (inactive)"}
{"smiles": "COc1ccc(CN2CCNC(=O)C2CC(=O)NCc2cn[nH]c2-c2ccccc2)c(F)c1", "note": "(stereo not drawn)", "activity change": "-3.5% (inactive)"}
{"smiles": "COc1cc(OC)cc(C(=O)Nc2ccc(-c3nc4ccccc4o3)c(O)c2)c1", "activity change": "-93.4% (active)"}
{"smiles": "O=C(Cc1cccs1)Nc1nnc(SCc2ccc(F)cc2)s1", "activity change": "3.31% (inactive)"}
{"smiles": "Cc1cc2c3ccccc3[nH]c(=O)n2n1", "activity change": "-1.28% (inactive)"}
{"smiles": "Cc1cc(=O)oc2cc(NC(=O)C3CC(=O)N(Cc4ccccc4)C3)ccc12", "note": "(stereo not drawn)", "activity change": "-71% (active)"}
{"smiles": "CC(C)N(Cc1nc(-c2ccc3c(c2)OCO3)no1)CC1CCC(=O)N1", "note": "(stereo not drawn)", "activity change": "-93.2% (active)"}
{"smiles": "CN1OC[C@@H]2CN[C@H](c3ccc(-c4ccccc4)cc3)C[C@@H]21", "activity change": "-8.66% (inactive)"}
{"smiles": "CCCc1nn2c(=O)cc(CSCC(=O)Nc3cccc(C)c3)nc2s1", "activity change": "-91.5% (active)"}
{"smiles": "O=C(C(c1ccccc1)c1ccccc1)N1CCN(CC(O)COc2ccccc2)CC1", "note": "(stereo not drawn)", "activity change": "-70.2% (active)"}
{"smiles": "O=Nc1c(O)cc(O)c2ccccc12", "activity change": "4.37% (inactive)"}
{"smiles": "Cc1ccc(OCC(=O)Nc2ccccc2C(=O)NC2CC2)cc1", "activity change": "21% (inactive)"}
{"smiles": "Cn1c(=N)n(CC(O)c2cccs2)c2ccccc21", "note": "(stereo not drawn)", "activity change": "-1.02% (inactive)"}
{"smiles": "COC(=O)c1ccc(Cc2ccccc2)o1", "activity change": "10.6% (inactive)"}
{"smiles": "CCOC(=O)c1c(NC(=O)COC(=O)c2ccc(S(=O)(=O)C(F)F)cc2)sc(C(=O)N(C)C)c1C", "activity change": "-12.2% (inactive)"}
{"smiles": "C[C@H](CO)N1C[C@H](C)[C@H](CN(C)C(=O)c2ccncc2)OCc2ccccc2-c2c(n(C)c3ccccc23)C1=O", "activity change": "-0.608% (inactive)"}
{"smiles": "Cc1[nH]c2ccccc2c1CCN(Cc1cccs1)C(=S)NC(C)(C)C", "activity change": "-70.5% (active)"}
{"smiles": "COc1ccc(CN2C(=O)C(CC(=O)NCc3cccc4ccccc34)CC(C(=O)N3CCOCC3)=C2C)cc1", "note": "(stereo not drawn)", "activity change": "6.14% (inactive)"}
{"smiles": "CN1OC[C@@H]2CN(C(=O)c3ccc(-c4ccccc4)cc3)[C@H](c3ccc(-c4cccc(F)c4)cc3)C[C@@H]21", "activity change": "-5.34% (inactive)"}
{"smiles": "COc1ccc(C(CNC(=O)CSc2ccccc2)N2CCOCC2)cc1", "note": "(stereo not drawn)", "activity change": "1.87% (inactive)"}
{"smiles": "C[C@H]1CN([C@@H](C)CO)C(=O)CCCn2cc(nn2)CO[C@@H]1CN(C)S(=O)(=O)c1ccc(-c2ccccc2)cc1", "activity change": "-9.74% (inactive)"}
{"smiles": "O=C(Oc1ccc(Br)cc1C(=S)N1CCOCC1)c1cccc([N+](=O)[O-])c1", "activity change": "-8.06% (inactive)"}
{"smiles": "COc1ccc(C(CNC(=O)c2ccc(OCc3cscn3)cc2)N2CCCC2)cc1", "note": "(stereo not drawn)", "activity change": "-4.07% (inactive)"}
{"smiles": "CC(=O)Nc1ccc2c3c(ccc([N+](=O)[O-])c13)CC2", "activity change": "-19% (inactive)"}
{"smiles": "N#CC1(Nc2ccc3c4c(cccc24)CC3)CCCCC1", "activity change": "0.638% (inactive)"}
{"smiles": "Cc1ccc(OS(=O)Nc2cccc3nccnc23)cc1", "note": "(stereo not drawn)", "activity change": "-73.2% (active)"}
{"smiles": "O=C1c2ccccc2C(=O)c2c1cccc2N1CCN(CCO)CC1", "activity change": "-26.5% (inactive)"}
{"smiles": "OCC1OC(n2cnc3c(N4CCCC4)ncnc32)C(O)C1O", "note": "(stereo not drawn)", "activity change": "3.35% (inactive)"}
{"smiles": "CC(=O)c1ccc(NC(=S)N(Cc2ccccc2)C(C)C2CC2)cc1", "note": "(stereo not drawn)", "activity change": "-99.2% (active)"}
{"smiles": "C[C@H](CO)N1C[C@H](C)[C@@H](CN(C)Cc2ccc3c(c2)OCO3)OCc2cnnn2CCCC1=O", "activity change": "-0.449% (inactive)"}
{"smiles": "Cc1ccccc1C#CC1=CC(=O)CC(C)(C)C1", "activity change": "-7.29% (inactive)"}
{"smiles": "O=C(CCN1CCN(C/C=C/c2ccccc2)CC1)Nc1ccccc1Cl", "activity change": "-111% (active)"}
{"smiles": "CN(Cc1ccccc1)C(=O)CCC1CCN(C(=O)c2ccco2)CC1", "activity change": "-7.93% (inactive)"}
{"smiles": "Cc1nc(N2CCC(C)CC2)c2c(C)c(C(=O)Nc3cc(F)ccc3C)sc2n1", "activity change": "-5.3% (inactive)"}
{"smiles": "O=C(NCc1nnnn1-c1ccc(Cl)cc1)c1ccc([N+](=O)[O-])o1", "activity change": "-3.24% (inactive)"}
{"smiles": "Cc1cc(/C=C2/SC(=O)N(CC(=O)OC(C)C)C2=O)c(C)n1C", "activity change": "-7.88% (inactive)"}
{"smiles": "CC1(c2cccc(N)c2)OCCO1", "activity change": "-12.6% (inactive)"}
{"smiles": "C[C@@H]1CN([C@@H](C)CO)S(=O)(=O)c2ccc(-c3ccc(C(=O)N(C)C)cc3)cc2O[C@@H]1CN(C)Cc1ccccc1C(=O)O", "activity change": "-0.261% (inactive)"}
{"smiles": "N#Cc1c(NC(=O)CSc2nc3ccccc3c(=O)n2Cc2ccco2)sc2c1CCCC2", "activity change": "-19.1% (inactive)"}
{"smiles": "CC(C)=CCCC(C)CN1CCC(n2nccc2NC(=O)c2ccccc2)CC1", "note": "(stereo not drawn)", "activity change": "-34.5% (inactive)"}
{"smiles": "COc1ccc2nc(-c3ccccn3)ccc2c1", "activity change": "6.65% (inactive)"}
{"smiles": "O=C(NC1CCN(Cc2ccccc2)CC1)c1cc(Br)c(Br)[nH]1", "activity change": "0.925% (inactive)"}
{"smiles": "C[N+]1(CC(O)COc2ccccc2)CCN(C(=O)c2ccc([N+](=O)[O-])cc2)CC1", "note": "(stereo not drawn)", "activity change": "-11.2% (inactive)"}
{"smiles": "Cc1ccc2c(c1)N(S(=O)(=O)c1cc(-c3cc(C)no3)ccc1C)CCO2", "activity change": "-82.2% (active)"}
{"smiles": "CCn1c(SCC(=O)N2CCCC2=O)nc2ccccc21", "activity change": "9.56% (inactive)"}
{"smiles": "Cc1ccc(-n2c(SCC(=O)Nc3ccc4c(c3)OCO4)nnc2-c2ccccn2)cc1", "activity change": "1.11% (inactive)"}
{"smiles": "O=C(Nc1cc(F)ccc1F)c1ccc2c(=O)n3c(nc2c1)CCC3", "activity change": "-2.54% (inactive)"}
{"smiles": "C[C@H](NC(=O)c1nc[nH]c1C(=O)NCC(=O)OC(C)(C)C)c1ccccc1", "activity change": "-20.8% (inactive)"}
{"smiles": "Cc1cc(C)c2nc(N(CCN(C)C)C(=O)/C=C/c3cccs3)sc2c1", "activity change": "-103% (active)"}
{"smiles": "CC1(C)Cc2cccc(OCC(=O)N3CCN(c4ccc([N+](=O)[O-])cc4)CC3)c2O1", "activity change": "-91.8% (active)"}
{"smiles": "COc1cc2nnn(-c3ccncc3)c2cc1OC", "activity change": "-4.09% (inactive)"}
{"smiles": "O=C1[C@H]2[C@@H](c3ccc(F)cc3)N3C(=O)N(c4ccc(C(F)(F)F)cc4)C(=O)[C@@]3(Cc3ccccc3)[C@H]2C(=O)N1C1CCCCC1", "activity change": "-14.9% (inactive)"}
